Measurements taken from PubChem BioAssay.
Several values for one entry are separate records, joined by “and”; a condition that tells them apart may be missing. Identical values can stand only once. Activity calls are given as the source filed them.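 How the source made its calls, unless noted: active means thallium flux through the channel raised or lowered by more than 3 SD from vehicle-only wells, actives on both sides; inactive means the rest.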

Legend:
[1] = Cy5 fluorescence interference with SSB-bound oligo, artefact control for HCV NS3 helicase inhibitor project, biochemical, NIH Clinical Collection, E. coli SSB (AID 743268; call rule not given here)
[2] = tested on: Hepatitis C virus NS3 helicase; assay: HCV NS3 helicase inhibitors, primary screen, biochemical, fluorescence polarization, NIH Clinical Collection (AID 743270; call rule not given here); details: NS3 helicase binding to Cy5-dT15 DNA, stronger effect = higher value, concentration not given here
[3] = molecular target: Single-stranded DNA-binding protein (Escherichia coli (strain K12)) (UniProt P0AGE0); assay: E. coli SSB displacement from DNA, counter-screen for HCV NS3 helicase inhibitor project, biochemical, fluorescence polarization, NIH Clinical Collection (AID 743271; in the data active means inhibition above about 28%); details: stronger effect = higher value, concentration not given here
[4] = fluorescence interference in NS3h assay format, artefact control for HCV NS3 helicase inhibitor project, biochemical, NIH Clinical Collection (AID 743272; call rule not given here;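 further: HCV NS3 helicase with a Cy5 labelled single stranded DNA probe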); details: fluorescence interference counterscreen, stronger effect = lower value
[5] = tested on: F380Y/beta4; assay: modulators of BK channel variants, profiling panel, selectivity assay, cell-based, U2OS BacMam, thallium flux, beta subunits (AID 1259406); details: at 30 µM;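 further: initial slope of Thallos dye fluorescence rise after thallium is added; log ratio against the mean of 0.3% DMSO vehicle wells on the same plate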
[6] = molecular target: Calcium-activated potassium channel subunit alpha-1 (Homo sapiens) + Leucine-rich repeat-containing protein 26 (Homo sapiens) (UniProt Q12791+Q2I0M4); assay: as above; details: F380Y/Slo1WT/gamma1, at 30 µM
Calcium-activated potassium channel subunit alpha-1 (Homo sapiens) + Leucine-rich repeat-containing protein 26 (Homo sapiens), sequence (Q2I0M4 whole entry, looked up, one chain of several): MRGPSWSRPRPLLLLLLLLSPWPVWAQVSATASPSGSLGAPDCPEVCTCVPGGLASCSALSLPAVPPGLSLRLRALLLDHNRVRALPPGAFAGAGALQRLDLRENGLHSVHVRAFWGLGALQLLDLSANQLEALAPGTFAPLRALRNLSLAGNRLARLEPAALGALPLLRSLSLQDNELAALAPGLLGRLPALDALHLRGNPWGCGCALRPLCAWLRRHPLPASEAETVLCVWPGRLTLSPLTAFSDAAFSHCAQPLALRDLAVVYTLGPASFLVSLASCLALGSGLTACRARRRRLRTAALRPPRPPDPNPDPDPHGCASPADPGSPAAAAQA

[7] = tested on: R275C; assay: as above; details: at 30 µM
[8] = tested on: R275C/beta1; assay: as above; details: at 30 µM
[9] = tested on: R275C/beta2Delta; assay: as above; details: at 30 µM
[10] = tested on: R275C/beta4; assay: as above; details: at 30 µM
[11] = tested on: R275C/Slo1WT/beta2; assay: as above; details: at 30 µM
[12] = polyglutamine-triggered caspase-3 activation inhibitors, cell-based (AID 1583); details: polyglutamine-induced caspase-3 activation, cell assay; stronger effect = higher value; concentration not given here
[13] = suppressors of polyQ aggregation in yeast, 75Q-TubU reporter (AID 1593); details: Yeast 75Q polyglutamine aggregation reporter
[14] = inhibitors of mitochondrial cytochrome c release, biochemical, purified mitochondria (AID 1603); details: stronger effect = lower value;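 further: mouse liver mitochondria challenged with calcium chloride; signal normalized to the plate average as 100%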
[15] = inhibitors of polyQ protein aggregation (AID 1604); details: polyglutamine-induced protein aggregation inhibition assay; stronger effect = higher value; tested at 2.5 µM
[16] = enhancers of glutamate uptake in motor neurons, MN-1 cell line (AID 1612); details: MN-1 motor neuron cells, stronger effect = higher value;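 further: tested at 1 µM final; 0% = mean of DMSO vehicle wells on each plate; positive means more glutamate uptake than control and negative means less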
[17] = viability rescue of complex I mutant cybrids, primary screen, cell-based, galactose medium, ATP luminescence (AID 1645843;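 active means z-score of at least 1.8 in each of two replicates, scored against plate mean and spread of sample wells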;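 further: positive z means more ATP and so rescue of galactose-driven cybrid death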); details: complex I mutant cybrid cells, 72 h, stronger effect = higher value
[18] = LFS_MB_P medulloblastoma growth inhibition, cell-based, chromothripsis tumors, cisplatin or BGB combos (AID 1671449; in the data active means inhibition above about 80%;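 further: cells exposed for 96 hours; 0% = vehicle DMSO and 100% = killing by high DMSO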); details: LFS_MB_P medulloblastoma cells
[19] = HDN33 neuroblastoma growth inhibition, cell-based, chromothripsis tumors, cisplatin or BGB combos (AID 1671450; in the data active means inhibition above about 80%;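 further: cells exposed to compound for four days; 0% = vehicle DMSO and 100% = cell killing by high DMSO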); details: HDN33 neuroblastoma cells, stronger effect = higher value
[20] = HTB85 osteosarcoma cell growth inhibition, synergistic combos for chromothripsis tumors, BGB or cisplatin IC20 combos (AID 1671453; in the data active means inhibition above about 80%;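 further: cells exposed for 96 hours before readout; 0% = vehicle DMSO and 100% = high DMSO killing control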); details: HTB85 osteosarcoma cells, drug combinations, stronger effect = higher value
[21] = at 0.5 µM, stronger effect = higher value
[22] = measured here: combination with BGB IC20, at 0.005 µM
[23] = measured here: combination with BGB IC40, at 0.005 µM
[24] = measured here: combination with BGB IC40, at 0.05 µM
[25] = measured here: combination with cisplatin, at 0.5 µM, stronger effect = higher value
[26] = measured here: combination with cisplatin, at 5 µM, stronger effect = higher value
[27] = measured here: with BGB IC20 combination, at 0.5 µM
[28] = measured here: with cisplatin IC20 combination, at 0.5 µM
[29] = measured here: with BGB IC20, at 0.5 µM
[30] = measured here: with BGB IC20, at 5 µM
[31] = measured here: with cisplatin IC20, at 0.5 µM
[32] = measured here: with cisplatin IC20, at 5 µM

In the case of CN(C)CCc1c[nH]c2ccc(C[C@H]3COC(=O)N3)cc12, the fluorescence ratio [1] is reported as 1.02 (inactive), the inhibition [2] is reported as -2.84% (inactive) and the inhibition [3] is reported as -4.33% (inactive). For the same compound, the fluorescence ratio [4] was 1 (inactive), the log fold change Tl+ flux [5] was 0.0115 (inactive) and the log fold change Tl+ flux [6] was 0.0131 (inactive). For the same compound, the log fold change Tl+ flux [7] was -0.02 (inactive), the log fold change Tl+ flux [8] was 0.0275 (inactive) and the log fold change Tl+ flux [9] was -0.0113 (inactive). For the same compound, the log fold change Tl+ flux [10] was 0.00246 (inactive) and the log fold change Tl+ flux [11] was 0.0342 (inactive).

Cn1cnc([N+](=O)[O-])c1Sc1ncnc2nc[nH]c12 showed an inhibition [12] of 18.4%, a score [13] of 0.86 and a cytochrome c release ratio [14] of 0.54. For the same compound, the inhibition of aggregation [15] was 83.1%, the glutamate uptake change [16] was -23.5% and the fluorescence ratio [1] was 1.03 (inactive). For the same compound, the inhibition [2] was -3.18% (inactive), the inhibition [3] was -2.76% (inactive) and the fluorescence ratio [4] was 0.99 (inactive). For the same compound, the z-score [17] was -0.21 (inactive) and -1.11 (inactive), the inhibition [18, 21] was -24.5% (inactive) and -18.6% (inactive) and the inhibition [18, 22] was -29.8% and -1.49%. The inhibition [18, 23] was -7.88% and -5.24%, the inhibition [18, 24] was -1.05% and 8.34% and the inhibition [18, 25] was -41.8% and -13.7%. The inhibition [18, 26] was -15% and -14.9%, the inhibition ([19]; BGB combo, at 5 µM) was 27% and -4.71% and the inhibition ([19]; at 0.5 µM) was 9.11% (inactive) and 3.47% (inactive). For the same compound, the inhibition ([19]; cisplatin combo, at 5 µM) was 18.8% and 16.9%, the inhibition [19, 27] was 3.66% and -16.5% and the inhibition [19, 28] was 5.32% and -7.32%. For the same compound, the inhibition ([19]; single agent, at 5 µM) was 55.4% and 48.5%, the inhibition ([20]; at 0.5 µM) was -24.4% (inactive) and -11% (inactive) and the inhibition [20, 29] was -62.4% and -24%. The inhibition [20, 30] was -10.9% and -18.4%, the inhibition [20, 31] was -12.7% and 1.06% and the inhibition [20, 32] was 8.32% and 19.5%. The inhibition ([20]; single agent, at 5 µM) was 11% and -0.274%, the log fold change Tl+ flux [5] was -0.00991 (inactive) and the log fold change Tl+ flux [6] was -4.3e-05 (inactive). For the same compound, the log fold change Tl+ flux [7] was -0.0406 (inactive), the log fold change Tl+ flux [8] was 0.0023 (inactive) and the log fold change Tl+ flux [9] was -0.053 (inactive). The log fold change Tl+ flux [10] was -0.0246 (inactive) and the log fold change Tl+ flux [11] was 0.0598 (inactive).

With CCCCCCNC(=O)n1cc(F)c(=O)[nH]c1=O the fluorescence ratio [1] was 1.03 (inactive), the inhibition [2] was 0.4% (inactive) and the inhibition [3] was 1.44% (inactive). The fluorescence ratio [4] was 0.97 (inactive), the z-score [17] was 1.85 (inactive) and the inhibition [18, 21] was -27.2% (inactive) and -12.2% (inactive). The inhibition [18, 22] was -12% and -29.3%, the inhibition [18, 23] was -26.4% and -7.28% and the inhibition [18, 24] was -34.3% and -13.5%. For the same compound, the inhibition [18, 25] was -48.8% and -55.1%, the inhibition [18, 26] was -34.6% and -25% and the inhibition ([19]; BGB combo, at 5 µM) was 41.9% and 91.3%. For the same compound, the inhibition ([19]; at 0.5 µM) was -22% (inactive) and -3.86% (inactive), the inhibition ([19]; cisplatin combo, at 5 µM) was 46.1% and 36.7% and the inhibition [19, 27] was -20.7% and 5.65%. For the same compound, the inhibition [19, 28] was -11.9% and -1.01%, the inhibition ([19]; single agent, at 5 µM) was 90.7% and 52% and the inhibition ([20]; at 0.5 µM) was -3.88% (inactive) and -24.5% (inactive). The inhibition [20, 29] was -6.6% and -67.2%, the inhibition [20, 30] was 21% and 3.85% and the inhibition [20, 31] was -9.7% and -6.78%. The inhibition [20, 32] was 9.85% and 21%, the inhibition ([20]; single agent, at 5 µM) was 31.6% and 31.5% and the log fold change Tl+ flux [5] was -0.0261 (inactive). For the same compound, the log fold change Tl+ flux [6] was -0.0355 (inactive), the log fold change Tl+ flux [7] was -0.0237 (inactive) and the log fold change Tl+ flux [8] was 0.00244 (inactive). For the same compound, the log fold change Tl+ flux [9] was -0.0282 (inactive), the log fold change Tl+ flux [10] was -0.000915 (inactive) and the log fold change Tl+ flux [11] was -0.00804 (inactive).
